From PubChem BioAssay
Several values for one entry are separate records, joined by “and”; a condition that tells them apart may be missing. Identical values can stand only once. Results filed as inconclusive are left out. Activity calls are given as the source filed them.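 How the source made its calls, unless noted: active means inhibition above 50%, about 3 SD of the validation set; inactive means the rest.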

Assays:
[1] = yeast TOR pathway RPL19A-GFP modulators, primary screen, cell-based, S. cerevisiae, multiplex flow cytometry (AID 1862; in the data active means percent of DMSO control GFP below about 86%;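 further: lower values mimic rapamycin by blocking the RPL19A rise seen in DMSO cells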); conditions: S. cerevisiae RPL19A-GFP strain, flow cytometry fluorescence, 3 h; at 10 µM; stronger effect = lower value
[2] = modulators of MEP2-GFP levels in yeast, primary screen, S. cerevisiae, multiplex flow cytometry (AID 1867;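 active means GFP response, as percent of the DMSO control, above the screen-wide mean plus 3 SD, about 139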;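 further: median GFP channel fluorescence of barcode-gated MEP2-GFP cells measured by flow cytometry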); conditions: S. cerevisiae MEP2-GFP strain, 3 h, at 10 µM, stronger effect = higher value, 100% means same as DMSO wells
[3] = modulators of CIT2-GFP expression in yeast, primary screen, S. cerevisiae, GFP fusion, multiplex flow cytometry (AID 1870;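 active means percent response above a set limit, the screen-wide mean plus 3 SD, cut at about 130% in these data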;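 further: barcoded CIT2-GFP strain pooled with four other GFP strains with rapamycin as positive control; median GFP fluorescence per well over plate mean of DMSO wells so 100% = DMSO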); conditions: 3 h, at 10 µM, stronger effect = higher value
[4] = modulators of LAP4-GFP expression in yeast, primary screen, S. cerevisiae, multiplex flow cytometry (AID 1873;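 active means GFP signal, as percent of the solvent control, above the screen mean plus 3 SD, about 149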); conditions: 3 h, at 10 µM, stronger effect = higher value
[5] = modulators of AGP1-GFP expression in yeast TOR pathway, primary screen, cell-based, multiplex flow cytometry, S. cerevisiae (AID 1887;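 active means GFP signal above the screen-wide mean plus 3 SD, that is over about 124.5% of the solvent control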;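 further: AGP1-GFP fusion strain of S. cerevisiae within a five-strain barcoded multiplex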); conditions: 3 h, at 10 µM, stronger effect = higher value
[6] = inhibitors of CD8+ T cell-vesicle binding, pilot screen, LFA-1/ICAM-1 modulator project, MLPCN validation set, flow cytometry (AID 2523;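 active means response below a set limit, under 55% cells CD8-positive and vesicle-bound, and CD8 cells' 90th-percentile brightness under 279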;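 on vesicle binding response: mean PE anti-B7-1 fluorescence of CD8+ cells relative to row control; 100% = QL9-loaded vesicles with DMSO vehicle in the same plate row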); conditions: 2C mouse CD8+ T cells, at 7 µM, stronger effect = lower value; double positive events: measured here: CD8+/vesicle+ event percentage
[7] = target: Integrin beta-1 (Homo sapiens) + Integrin alpha-4 (Homo sapiens) (UniProt P13612+P05556); experiment: inhibition of HUTS-21 binding to VLA-4, pilot screen, VLA-4 allosteric modulator project, U937 cells, HUTS-21 mAb, flow cytometry, validation set (AID 2674); conditions: HUTS-21 LIBS mAb binding, at 6.7 µM, stronger effect = higher value, binding induced by LDV ligand;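 further: antibody binding induced by the VLA-4 ligand LDV present at three times its Kd; 0% = LDV ligand with antibody and no compound and 100% = antibody without LDV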
Integrin beta-1 (Homo sapiens) + Integrin alpha-4 (Homo sapiens), sequence (P05556 whole entry, looked up): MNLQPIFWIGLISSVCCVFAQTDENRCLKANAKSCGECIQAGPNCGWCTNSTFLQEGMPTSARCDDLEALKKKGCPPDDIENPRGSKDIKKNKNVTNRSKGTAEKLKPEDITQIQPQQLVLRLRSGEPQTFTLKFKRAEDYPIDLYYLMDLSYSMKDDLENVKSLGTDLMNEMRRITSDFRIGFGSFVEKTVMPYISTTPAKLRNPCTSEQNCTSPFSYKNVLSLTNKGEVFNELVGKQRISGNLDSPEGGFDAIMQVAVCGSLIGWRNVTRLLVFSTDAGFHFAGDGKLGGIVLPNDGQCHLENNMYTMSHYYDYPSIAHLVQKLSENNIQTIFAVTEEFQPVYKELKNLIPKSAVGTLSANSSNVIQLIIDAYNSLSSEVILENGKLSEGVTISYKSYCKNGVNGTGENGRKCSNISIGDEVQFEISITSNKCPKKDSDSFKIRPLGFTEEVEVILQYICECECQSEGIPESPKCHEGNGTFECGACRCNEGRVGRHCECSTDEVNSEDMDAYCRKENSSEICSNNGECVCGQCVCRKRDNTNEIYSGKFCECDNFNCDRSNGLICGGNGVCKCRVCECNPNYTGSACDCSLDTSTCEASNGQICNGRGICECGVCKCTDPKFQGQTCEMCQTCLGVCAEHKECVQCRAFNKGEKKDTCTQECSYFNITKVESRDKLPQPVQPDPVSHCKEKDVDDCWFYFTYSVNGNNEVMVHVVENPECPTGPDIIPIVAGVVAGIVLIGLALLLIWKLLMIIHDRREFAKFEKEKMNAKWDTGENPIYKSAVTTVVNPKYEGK
Integrin beta-1 (Homo sapiens) + Integrin alpha-4 (Homo sapiens), sequence (P13612 whole entry, looked up): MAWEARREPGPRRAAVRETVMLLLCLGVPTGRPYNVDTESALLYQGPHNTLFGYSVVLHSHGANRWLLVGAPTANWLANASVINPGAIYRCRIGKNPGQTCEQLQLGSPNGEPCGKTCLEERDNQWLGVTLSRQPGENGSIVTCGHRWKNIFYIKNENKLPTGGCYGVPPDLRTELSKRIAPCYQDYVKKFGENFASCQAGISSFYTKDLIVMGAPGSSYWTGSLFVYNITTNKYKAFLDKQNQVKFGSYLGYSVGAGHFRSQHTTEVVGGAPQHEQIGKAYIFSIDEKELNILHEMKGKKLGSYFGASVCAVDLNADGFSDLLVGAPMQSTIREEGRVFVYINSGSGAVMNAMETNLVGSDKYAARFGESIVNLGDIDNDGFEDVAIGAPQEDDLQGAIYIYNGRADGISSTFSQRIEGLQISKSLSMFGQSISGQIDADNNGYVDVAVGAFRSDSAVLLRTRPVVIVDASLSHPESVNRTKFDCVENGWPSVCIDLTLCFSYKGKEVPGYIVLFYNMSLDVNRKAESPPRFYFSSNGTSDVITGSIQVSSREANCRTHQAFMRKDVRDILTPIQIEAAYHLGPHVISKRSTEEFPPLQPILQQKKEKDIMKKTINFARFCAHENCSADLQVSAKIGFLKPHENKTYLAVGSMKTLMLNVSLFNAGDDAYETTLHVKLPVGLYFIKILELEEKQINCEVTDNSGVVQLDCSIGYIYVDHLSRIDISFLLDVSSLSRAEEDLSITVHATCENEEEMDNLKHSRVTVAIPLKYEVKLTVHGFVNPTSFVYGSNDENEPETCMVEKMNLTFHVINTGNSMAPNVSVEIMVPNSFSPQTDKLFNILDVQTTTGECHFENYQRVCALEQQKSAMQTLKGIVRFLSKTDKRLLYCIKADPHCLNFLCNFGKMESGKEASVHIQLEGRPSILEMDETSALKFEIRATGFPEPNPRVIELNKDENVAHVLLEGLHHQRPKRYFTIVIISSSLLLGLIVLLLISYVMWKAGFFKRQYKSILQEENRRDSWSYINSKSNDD

[8] = superoxide lowering in aged yeast cells, pilot screen, validation compound set (AID 2706;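 active means superoxide response below 65% of plate, a cut near 3 SD across the whole screen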;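 further: yeast exposed to compound for one week at 30 degrees C before staining; 100% = mean of all compound wells on the same plate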); conditions: S. cerevisiae aging, superoxide DHE fluorescence; at 10 µM; stronger effect = lower value
[9] = target: Beta-adrenergic receptor kinase 1 (Homo sapiens) (UniProt P25098); experiment: GRK2 binders displacing RNA aptamer, biochemical, validation, human GRK2, bead flow cytometry (AID 488806;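 active means aptamer binding inhibition above 30%, about 3 SD of noise from non-fluorescent compounds; inactive means inhibition at or below 30%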); conditions: bead-bound GRK2, FAM-aptamer displacement, at 10 µM, stronger effect = higher value
Beta-adrenergic receptor kinase 1 (Homo sapiens), sequence (P25098 whole entry, looked up): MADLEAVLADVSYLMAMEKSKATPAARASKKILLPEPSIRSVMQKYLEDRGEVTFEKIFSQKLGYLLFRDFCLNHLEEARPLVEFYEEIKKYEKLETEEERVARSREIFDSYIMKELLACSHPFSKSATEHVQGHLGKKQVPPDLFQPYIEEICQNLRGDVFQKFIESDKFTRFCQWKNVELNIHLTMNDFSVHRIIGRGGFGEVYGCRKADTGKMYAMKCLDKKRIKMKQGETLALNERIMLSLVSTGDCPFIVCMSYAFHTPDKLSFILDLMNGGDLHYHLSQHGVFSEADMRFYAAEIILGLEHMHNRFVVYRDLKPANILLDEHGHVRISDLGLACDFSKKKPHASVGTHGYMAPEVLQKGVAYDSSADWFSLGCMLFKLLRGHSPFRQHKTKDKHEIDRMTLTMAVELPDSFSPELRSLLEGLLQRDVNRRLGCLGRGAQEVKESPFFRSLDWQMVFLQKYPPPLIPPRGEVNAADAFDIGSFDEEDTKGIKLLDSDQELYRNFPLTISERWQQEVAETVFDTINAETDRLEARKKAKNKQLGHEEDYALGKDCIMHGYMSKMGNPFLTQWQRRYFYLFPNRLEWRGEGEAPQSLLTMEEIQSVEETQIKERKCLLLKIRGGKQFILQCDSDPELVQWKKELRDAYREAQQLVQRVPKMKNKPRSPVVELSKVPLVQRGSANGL

[10] = target: Beta-2 adrenergic receptor (Homo sapiens) (UniProt P07550); experiment: beta2AR agonists driving receptor internalization, pilot screen, cell-based, FAP fluorogen, flow cytometry, validation set (AID 504459;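 active means percent response above 42, roughly 3 SD of non-fluorescent test compounds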;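 further: agonist-driven loss of surface beta2AR via internalization measured by FAP dye flow cytometry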); conditions: Am2.2-beta2AR cells, FAP surface receptor flow cytometry; at 10 µM; stronger effect = higher value
Beta-2 adrenergic receptor (Homo sapiens), sequence (P07550 whole entry, looked up): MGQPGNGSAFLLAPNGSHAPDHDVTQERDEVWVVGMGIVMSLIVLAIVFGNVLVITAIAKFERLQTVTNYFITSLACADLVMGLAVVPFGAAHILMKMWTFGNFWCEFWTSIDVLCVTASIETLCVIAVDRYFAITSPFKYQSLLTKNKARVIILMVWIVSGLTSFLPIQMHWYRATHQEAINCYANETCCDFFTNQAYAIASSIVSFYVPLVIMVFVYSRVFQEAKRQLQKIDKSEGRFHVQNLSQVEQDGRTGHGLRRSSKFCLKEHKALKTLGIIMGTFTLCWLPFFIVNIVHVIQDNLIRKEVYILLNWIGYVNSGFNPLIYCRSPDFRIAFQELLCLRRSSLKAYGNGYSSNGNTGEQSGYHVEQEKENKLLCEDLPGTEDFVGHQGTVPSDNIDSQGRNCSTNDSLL

[11] = target: AP-2 complex subunit beta (Homo sapiens) (UniProt P63010); experiment: inhibitors of arrestin peptide binding to AP2, pilot screen, biochemical, validation set, GST-AP2 beads, flow cytometry (AID 504541;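 active means inhibition above 54%, about 3 SD of non-fluorescent compounds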;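 further: AP2 carries R879A mutation and is captured from E. coli lysate; bead-bound FITC arrestin peptide fluorescence measuring arrestin peptide binding to AP2; 0% = DMSO wells and 100% = excess unlabeled arrestin peptide control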); conditions: FITC arrestin peptide, at 10 µM, stronger effect = higher value, AP2 beta2 appendage fragment, R879A mutant
AP-2 complex subunit beta (Homo sapiens), sequence (P63010 whole entry, looked up, the tested form may be a part, one chain of several): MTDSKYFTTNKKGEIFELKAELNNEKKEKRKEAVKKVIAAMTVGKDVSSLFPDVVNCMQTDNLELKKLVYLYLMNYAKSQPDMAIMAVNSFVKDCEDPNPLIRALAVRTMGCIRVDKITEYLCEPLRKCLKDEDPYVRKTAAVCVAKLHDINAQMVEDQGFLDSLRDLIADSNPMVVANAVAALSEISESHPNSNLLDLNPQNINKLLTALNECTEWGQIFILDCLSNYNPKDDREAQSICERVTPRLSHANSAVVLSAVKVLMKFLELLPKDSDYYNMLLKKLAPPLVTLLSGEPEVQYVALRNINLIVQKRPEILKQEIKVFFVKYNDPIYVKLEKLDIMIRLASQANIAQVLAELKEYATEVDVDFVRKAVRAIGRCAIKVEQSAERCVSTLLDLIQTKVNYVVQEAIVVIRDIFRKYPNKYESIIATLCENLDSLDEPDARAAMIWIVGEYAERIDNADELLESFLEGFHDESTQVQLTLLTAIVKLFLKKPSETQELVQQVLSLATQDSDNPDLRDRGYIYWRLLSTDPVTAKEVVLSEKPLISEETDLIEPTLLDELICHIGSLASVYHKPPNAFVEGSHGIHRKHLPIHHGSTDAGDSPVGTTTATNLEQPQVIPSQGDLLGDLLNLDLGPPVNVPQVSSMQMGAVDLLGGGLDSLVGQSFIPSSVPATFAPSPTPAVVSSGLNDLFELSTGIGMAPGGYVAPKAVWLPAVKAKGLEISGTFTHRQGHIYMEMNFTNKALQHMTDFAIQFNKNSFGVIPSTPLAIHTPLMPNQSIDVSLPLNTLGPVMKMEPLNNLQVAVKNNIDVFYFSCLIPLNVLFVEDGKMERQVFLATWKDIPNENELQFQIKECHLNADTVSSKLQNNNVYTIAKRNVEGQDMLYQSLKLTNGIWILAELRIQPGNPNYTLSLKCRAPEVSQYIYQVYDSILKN

[12] = yeast V-ATPase proton transport modulators, S. cerevisiae, pHLuorin, HTS validation (AID 504600; in the data active means response above about 15%;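 further: plate controls were DMSO for no effect and reference compound for full effect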); conditions: S. cerevisiae pHLuorin cytosolic pH, at 10 µM, stronger effect = higher value
[13] = test system: anti-desmoglein-3 scFv antibody binding to human DSG3; experiment: inhibitors of anti-DSG3 scFv binding to DSG3, pilot screen, biochemical, validation compound set, bead-based, flow cytometry (AID 588368;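 active means binding below the plate cutoff, the plate median minus 3 SD, with a reading above zero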;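 further: signal is the median channel fluorescence of bead-bound GFP antibody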); conditions: Protein G beads, DSG3-Fc, scFv-GFP binding, at 10 µM, stronger effect = lower value
[14] = inhibitors of fungal efflux pumps CDR1, CDR2, MDR1, pilot screen, validation compound set, multiplex, phenotypic (AID 588506;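 active means efflux inhibition above 0.42, the validation set average plus 4 SD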;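 further: Nile Red retained in cells so higher fluorescence means more efflux inhibition; 0 = negative control wells and 1 = enniatin B 25 µM full block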); conditions: S. cerevisiae pump-expressing triplex, Nile Red efflux flow cytometry; at 10 µM; stronger effect = higher value; the pumps come from Candida albicans
[15] = target: ATP-binding cassette sub-family B member 6 (Homo sapiens) (UniProt Q9NP58); experiment: ABCB6 transporter inhibitors, pilot screen, K562-ABCB6 cells, flow cytometry, validation set (AID 588550;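 active means inhibition above the screen-wide mean plus 3 SD, about 51%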;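 further: 0% = DMSO wells and 100% = benzethonium chloride 70 µM positive control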); conditions: K562-ABCB6 porphyrin accumulation, 1 h, at 10 µM, stronger effect = higher value
ATP-binding cassette sub-family B member 6 (Homo sapiens), sequence (Q9NP58 whole entry, looked up): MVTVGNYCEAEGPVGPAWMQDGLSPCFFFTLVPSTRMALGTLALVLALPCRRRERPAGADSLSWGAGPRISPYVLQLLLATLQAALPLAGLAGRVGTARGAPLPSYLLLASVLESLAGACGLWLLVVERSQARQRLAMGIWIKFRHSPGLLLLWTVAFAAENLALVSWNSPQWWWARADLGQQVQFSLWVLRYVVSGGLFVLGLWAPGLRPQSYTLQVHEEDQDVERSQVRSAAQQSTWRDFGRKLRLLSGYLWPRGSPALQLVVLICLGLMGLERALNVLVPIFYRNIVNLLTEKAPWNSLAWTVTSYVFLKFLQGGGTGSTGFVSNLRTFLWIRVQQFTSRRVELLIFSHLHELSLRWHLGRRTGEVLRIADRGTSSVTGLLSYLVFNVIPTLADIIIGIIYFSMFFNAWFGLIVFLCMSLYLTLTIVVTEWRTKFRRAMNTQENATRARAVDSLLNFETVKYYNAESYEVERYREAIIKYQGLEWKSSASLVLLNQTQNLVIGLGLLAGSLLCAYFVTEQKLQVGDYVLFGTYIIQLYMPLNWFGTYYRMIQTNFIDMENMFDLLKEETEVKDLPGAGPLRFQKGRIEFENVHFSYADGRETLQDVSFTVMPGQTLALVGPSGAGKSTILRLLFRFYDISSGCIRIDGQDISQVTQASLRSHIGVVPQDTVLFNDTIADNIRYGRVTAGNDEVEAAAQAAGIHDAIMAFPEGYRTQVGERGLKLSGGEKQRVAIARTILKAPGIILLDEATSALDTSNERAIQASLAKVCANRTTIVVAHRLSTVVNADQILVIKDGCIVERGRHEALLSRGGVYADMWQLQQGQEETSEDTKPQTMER

[16] = promoters of myeloid differentiation in arrested cells, primary screen, cell-based, GFP/MAC1 double positive, flow cytometry, validation set (AID 588685;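 active means differentiation response of at least 50%, scaled between solvent and reference control, from cells with both markers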;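 further: compound exposure lasts four days before antibody staining and flow analysis; 0% = DMSO wells and 100% = 5 µM fulvestrant positive control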); conditions: ER-HoxA9 marrow cells, stronger effect = higher value, normalized: vehicle 0, fulvestrant 100

O=C(O)C1[C@H]2C(=O)N(C3CCCC3)C[C@]23C=C[C@H]1O3 (stereo partly drawn)
57.9%: double positive events [6]
inactive: percent of DMSO control GFP [1] 99.5% | GFP response vs DMSO [2] 104% | percent response of DMSO control [3] 101% | GFP response vs DMSO [4] 121% | GFP response, % of DMSO [5] 113% | vesicle binding response [6] 153% | inhibition [7] 11.7% | superoxide response (% of plate) [8] 88% | aptamer binding inhibition [9] -2% | response [10] -17.8% | inhibition [11] -2.45% | response [12] -1.21% | binding (% of control) [13] 101% | efflux inhibition (fraction of control) [14] 0.04 | inhibition [15] 1% | differentiation response [16] -6.96%

CC(=O)Nc1ccc2[nH]c(C)c(CC=C(Cl)Cl)c(=O)c2c1
inactive: percent of DMSO control GFP [1] 105% | GFP response vs DMSO [2] 113% | percent response of DMSO control [3] 93.9% | GFP response vs DMSO [4] 87.3% | GFP response, % of DMSO [5] 94.8% | vesicle binding response [6] 146% | inhibition [7] 12.6% | superoxide response (% of plate) [8] 110% | aptamer binding inhibition [9] 4% | response [10] 5.01% | inhibition [11] -17.8% | response [12] 0.46% | binding (% of control) [13] 97.9% | efflux inhibition (fraction of control) [14] 0.14 | inhibition [15] 11% | differentiation response [16] -5.68%
61.1%: double positive events [6]

N/C(Cc1ccc(Cl)cc1Cl)=N\OC(=O)c1ccc(Br)o1
52.1%: double positive events [6]
active: GFP response vs DMSO [4] 167%
inactive: percent of DMSO control GFP [1] 93.5% | GFP response vs DMSO [2] 128% | percent response of DMSO control [3] 106% | GFP response, % of DMSO [5] 43.5% | vesicle binding response [6] 224% | inhibition [7] -11.3% | superoxide response (% of plate) [8] 124% | aptamer binding inhibition [9] -2% | response [10] 6.81% | inhibition [11] -11% | response [12] 3.34% | binding (% of control) [13] 105% | efflux inhibition (fraction of control) [14] -0.39 | inhibition [15] 2% | differentiation response [16] 2.4%

CN1[C@@H]2CC(OC(=O)[C@H](CO)c3ccccc3)C[C@H]1[C@@H]1O[C@@H]12 (stereo partly drawn)
62.9% and 62.1%: double positive events [6]
inactive: percent of DMSO control GFP [1] 107% and 99.1% | GFP response vs DMSO [2] 101% and 115% | percent response of DMSO control [3] 109% and 93.9% | GFP response vs DMSO [4] 109% and 117% | GFP response, % of DMSO [5] 114% and 103% | vesicle binding response [6] 177% and 215% | inhibition [7] 0.25% and 6.4% | superoxide response (% of plate) [8] 99.8% and 101% | aptamer binding inhibition [9] -1% and 3% | response [10] -2.34% and -12.4% | inhibition [11] 14.7% and 37.8% | response [12] -8.23% and -3.95% | binding (% of control) [13] 101% and 98.7% | efflux inhibition (fraction of control) [14] -0.26 and -0.1 | inhibition [15] -10% and 4% | differentiation response [16] -3.11% and -2.4%

CC1CC(OC(=O)C(O)c2ccccc2)CC(C)(C)N1C (stereo not drawn)
inactive: percent of DMSO control GFP [1] 94.4% | GFP response vs DMSO [2] 112% | percent response of DMSO control [3] 94.8% | GFP response vs DMSO [4] 111% | GFP response, % of DMSO [5] 97.5% | vesicle binding response [6] 217% | inhibition [7] -8.62% | superoxide response (% of plate) [8] 99.3% | aptamer binding inhibition [9] 0% | response [10] 0.13% | inhibition [11] -13.2% | response [12] 7.51% | binding (% of control) [13] 103% | efflux inhibition (fraction of control) [14] -0.03 | inhibition [15] 5% | differentiation response [16] -18.4%
57.9%: double positive events [6]

O=C1CC(c2ccc(OCCCCCOc3ccc(C4CC(=O)NC4=O)cc3)cc2)C(=O)N1 (stereo not drawn)
inactive: percent of DMSO control GFP [1] 105% | GFP response vs DMSO [2] 98.3% | percent response of DMSO control [3] 97.8% | GFP response vs DMSO [4] 82.8% | GFP response, % of DMSO [5] 92.9% | vesicle binding response [6] 1500% | inhibition [7] 15.1% | superoxide response (% of plate) [8] 95% | aptamer binding inhibition [9] 3% | response [10] 4.67% | inhibition [11] -7.1% | response [12] 2.37% | binding (% of control) [13] 101% | efflux inhibition (fraction of control) [14] 0.11 | inhibition [15] 11% | differentiation response [16] 24.7%
63.3%: double positive events [6]

O=C(O)c1ccccc1Nc1cccc(C(F)(F)F)c1
inactive: percent of DMSO control GFP [1] 95% | GFP response vs DMSO [2] 103% | percent response of DMSO control [3] 88.2% | GFP response vs DMSO [4] 93.1% | GFP response, % of DMSO [5] 82.4% | vesicle binding response [6] 7820% | inhibition [7] -15.4% | superoxide response (% of plate) [8] 98.3% | aptamer binding inhibition [9] 2% | response [10] -9.88% | inhibition [11] -15.2% | response [12] 1.34% | binding (% of control) [13] 98.2% | efflux inhibition (fraction of control) [14] -0.24 | differentiation response [16] 18.4%
active: inhibition [15] 112%
74%: double positive events [6]

Cc1c(NC(=O)c2cccs2)cccc1[N+](=O)[O-]
inactive: percent of DMSO control GFP [1] 102% | GFP response vs DMSO [2] 103% | percent response of DMSO control [3] 102% | GFP response vs DMSO [4] 107% | GFP response, % of DMSO [5] 99.1% | vesicle binding response [6] 342% | inhibition [7] 2.93% | superoxide response (% of plate) [8] 95.5% | aptamer binding inhibition [9] -4% | response [10] 3.73% | inhibition [11] -17.9% | response [12] -1.2% | binding (% of control) [13] 104% | efflux inhibition (fraction of control) [14] -0.01 | inhibition [15] 1% | differentiation response [16] 18.8%
67.8%: double positive events [6]

CCOC(=O)c1cc2c(nc1N)CC(C)(CC)OC2 (stereo not drawn)
active: differentiation response [16] 60%
61.3%: double positive events [6]
inactive: percent of DMSO control GFP [1] 101% | GFP response vs DMSO [2] 109% | percent response of DMSO control [3] 91% | GFP response vs DMSO [4] 127% | GFP response, % of DMSO [5] 100% | vesicle binding response [6] 170% | inhibition [7] 9.13% | superoxide response (% of plate) [8] 97.3% | aptamer binding inhibition [9] -1% | response [10] -13.4% | inhibition [11] 38.2% | response [12] -3.65% | binding (% of control) [13] 105% | efflux inhibition (fraction of control) [14] -0.24 | inhibition [15] 3%
